Data from ChEMBL document CHEMBL4513146, “CO-ADD screening of Karazin Kharkiv National University (Ukraine) compounds”.
Potency and affinity values are given separately.

What was measured:
Klebsiella pneumoniae = details: Concentration 32 ug.mL-1;; ASSAY_TEST Inhibition of Bacterial Growth; detection method Absorption (OD600); MEDIA CAMHB; plate type 384well; NBS; CORNING #3640; time 18 hr
Candida albicans = details: Concentration 32 ug.mL-1; ASSAY_TEST Inhibition of Fungal Growth; detection method Absorption (OD530)
Cryptococcus neoformans = details: Concentration 32 ug.mL-1; ASSAY_TEST Inhibition of Fungal Growth; detection method Resazurin; Absorption (OD600-OD570); plate type 384well; NBS; CORNING #3640

| SMILES | Inhibition (Klebsiella pneumoniae) | Inhibition (Candida albicans) | Inhibition (Cryptococcus neoformans) |
| --- | --- | --- | --- |
| COc1cccc(-n2ccn3c(SCC(=O)NC(C)C)nnc3c2=O)c1 | 10.83% | 1.96% | -12.8% |
| CCc1nnc2ccc(S(=O)(=O)N(Cc3cccc(F)c3)c3ccc(OC)cc3)cn12 | -6.85% | 1.92% | -10.67% |
| CCc1ccccc1Sc1nccn2c(=O)n(CC(=O)Nc3ccc(C)cc3C)nc12 | 5.62% | 1.23% | -14.18% |
| COc1ccc(CNC(=O)Cn2nc3c(N4CCN(c5ccccc5C)CC4)nccn3c2=O)cc1 | -11.16% | 37.75% | -4.67% |
| CCCCOc1ccc(-c2cc3c4nnc(SCC(=O)Nc5ccc(C)c(F)c5)n4ccn3n2)cc1 | 6.88% | 11.03% | -15.89% |
| CCOc1ccc(-n2ccn3c(SCC(=O)Nc4ccccc4C(F)(F)F)nnc3c2=O)cc1 | 17.14% | 2.4% | -14.22% |
| CCOc1ccc(-n2ccn3c(SCC(=O)c4ccc(OC)cc4)nnc3c2=O)cc1 | 12.65% | 0.38% | -12.6% |
| Cc1ccc(NC(=O)CSc2nc3ccccc3n3c(C)nnc23)cc1C | -6.18% | 44.31% | -14.42% |
| COc1ccccc1Cn1c(=O)c2sccc2n2c(=O)n(CC(=O)c3ccc(C)cc3C)nc12 | 4.01% | 8% | -26.25% |
| CN(C(=O)Cn1nc2nc(Nc3ccc(F)cc3)ccn2c1=O)c1ccccc1 | 8.25% | 3.9% | -4.67% |
| Cc1ccc(Oc2nccn3c(=O)n(CC(=O)Nc4ccc(C)cc4Cl)nc23)cc1 | 4.57% | 3.92% | -3.03% |
| CCOc1ccccc1NC(=O)Cn1nc2c(Sc3cccc(C)c3)nccn2c1=O | 9.01% | 0.35% | -13.32% |
| COc1cc(-c2nnc3c(=O)n(Cc4ccc(Cl)cc4)ccn23)cc(OC)c1OC | 11.02% | -0.08% | -21.41% |
| O=C(Cn1nc2nc(Nc3ccc(F)cc3)ccn2c1=O)NCC1CCCO1 (stereo unspecified) | 12.02% | 1.89% | -8.84% |
| COc1ccccc1NC(=O)CSc1nnc2c(=O)n(-c3ccc(C)c(C)c3)ccn12 | 7.95% | 1.21% | -7.82% |
| CCc1nnc2c(S(=O)(=O)N(Cc3cccc(Cl)c3)c3ccccc3)cccn12 | -7.54% | 2.13% | -7.64% |
| Cc1nnc2ccc(S(=O)(=O)N(Cc3cc(F)cc(F)c3)c3ccccc3)cn12 | 7.27% | 2.01% | -9.38% |
| COc1cccc(Oc2nccn3c(=O)n(CC(=O)Nc4ccc(C(C)C)cc4)nc23)c1 | -4.77% | 3.55% | -2.79% |
| CC(C)n1c(=O)c2ccc(C(=O)NC3CCCC3)cc2n2c(=O)n(Cc3cccc(C(F)(F)F)c3)nc12 | 13.79% | 1.19% | -23.89% |
| Cc1ccc(C)c(CN(c2cccc(Cl)c2)S(=O)(=O)c2cccn3c(C)nnc23)c1 | 5.81% | 2.43% | -8.33% |
| O=C(CSc1nnc2c(=O)n(-c3cccc(F)c3)ccn12)NCCc1ccccc1 | -3.34% | 5.41% | -10.18% |
| CCc1cccc(NC(=O)Cn2nc3ccc(SC4CCCCC4)nn3c2=O)c1 | 16.99% | 2.91% | -22.11% |
| COc1ccc(-c2cc3c4nn(CC(=O)Nc5ccc6c(c5)OCO6)c(=O)n4ccn3n2)cc1 | 2.73% | 15.19% | -14.04% |
| O=C(CSc1nnc2c(=O)n(-c3ccccc3)ccn12)Nc1ccc2c(c1)OCO2 | 8.73% | 0.46% | -18.26% |
| COC(=O)c1ccccc1NC(=O)Cn1nc2c(Oc3ccc(C)cc3)nccn2c1=O | 2.12% | -2.14% | -10.13% |
| COc1ccc(Cl)cc1NC(=O)Cn1nc2c3cc(-c4ccc(C)c(C)c4)nn3ccn2c1=O | -20.97% | 12.28% | -11.29% |
| COc1ccc(CNC(=O)Cn2nc3c(N4CCOCC4)nccn3c2=O)cc1 | 16.6% | 6.15% | -8.83% |
